Several values for one entry are separate records, joined by “and”; a condition that tells them apart may be missing. Equal values may be shown once. The campaign covered roughly 73,000 compounds. About 2,500 (3.4%) were called active. A call without a number means that no potency is given here. Roughly 7% stayed inconclusive and do not appear here. Calls follow the shape of the dose curve; as a rule, active = well fitted inhibition curve with a large enough effect; inconclusive = small, poorly fitted or top-dose-only effect; inactive = no such curve, though single readings can be large or run the other way. Only a selection was taken, and actives are over-represented in it overall.
Potency is read from the fitted curve at half-maximal effect.

Sequence of 3-hydroxyacyl-CoA dehydrogenase type-2 (Homo sapiens) (Q99714 whole entry, looked up): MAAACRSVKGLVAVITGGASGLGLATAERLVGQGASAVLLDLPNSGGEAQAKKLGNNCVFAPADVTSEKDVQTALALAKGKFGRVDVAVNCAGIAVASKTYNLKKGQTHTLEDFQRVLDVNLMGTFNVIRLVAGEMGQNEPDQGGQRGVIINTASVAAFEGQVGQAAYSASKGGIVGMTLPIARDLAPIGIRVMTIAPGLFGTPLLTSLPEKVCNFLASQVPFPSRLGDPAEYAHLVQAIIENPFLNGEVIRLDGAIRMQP
Sequence of 3-hydroxyacyl-CoA dehydrogenase type-2 (Homo sapiens) (Q99714 whole entry, looked up): as above

For the assay, the target named is 3-hydroxyacyl-CoA dehydrogenase type-2 (Homo sapiens) (UniProt Q99714). Briefly: qHTS Assay for Inhibitors of HADH2 (Hydroxyacyl-Coenzyme A Dehydrogenase, Type II). Also: nearly all actives have a fitted effect of over 60% in size. The settings on record: recombinant HADH2, NADH fluorescence, beta-hydroxybutyryl-CoA; series mostly up to 57.1 µM. The source says:
Assay Overview: NIH Molecular Libraries Screening Centers Network [MLSCN] NIH Chemical Genomics Center [NCGC] Structural Genomics Consortium [SGC] Grant Number: None HADH2: Hydroxyacyl-Coenzyme A dehydrogenase, type II, was supplied by researchers at the Structural Genomics Consortium, Oxford University lab (PI Udo Oppermann). The mitochondrial enzyme 17-hydroxysteroid dehydrogenase type 10 (HSD17-10) previously classified as type II hydroxyacyl-CoA dehydrogenase (HADH2) catalyzes the NAD+ dependent oxidation of a variety of substrates including acyl-CoAs, androgens and neurosteroids as well as bile acids(Shafqat N, Marschall HU, Filling C, et al. Biochemical Journal. 2003;376(Pt 1):49-60). The role in neurodegeneration by binding to amyloid-peptide led to its identification (Oppermann UC, et al FEBS Letters. 1999;451(3):238-242 and Yan SD, et al. Nature. 1997;389(6652):689-695), and mutations in its gene appear to be causative for 2-methyl-3-hydroxybutyryl-CoA dehydrogenase deficiency (Ofman R, et al. American Journal of Human Genetics. 2003;72(5):1300-1307). The enzyme was produced by E.coli fermentation as His-tagged recombinant for the purpose of X-ray structure determination, and had been mass-spectrometry characterized. Inhibition of HADH2 activity was screened by utilizing beta-hydroxybutyryl coenzyme A as an electron donor and NAD+ as an electron acceptor/cofactor. An increase in the fluorescence intensity due to conversion of NAD+ to NADH was used to measure the enzyme activity.
Assay Protocol: Buffer: 100 mM Tris-HCl pH 9.0, containing 0.01 % Tween-20. Reagents/Controls: Buffer in columns 3 and 4 as negative control (no enzyme). Substrate/cofactor solution: 1 mM NAD+ and 90 uM beta-hydroxybutyryl coenzyme A (Sigma-Aldrich, St. Louis, MO) final concentrations dispensed throughout the plate. Enzyme: 20 nM HADH2 final concentration in columns 1, 2, 5-48. Column 1 is neutral (100% activity). Column 2 contained titration of apomorphine (Sigma-Aldrich, A 4393, PubChem CID 2215, top concentration 500 uM, then 1:2 dilution in duplicate) Assay Steps: Three uL of enzyme were dispensed to 1536-well Greiner black solid bottom plates. Compounds and controls (23 nL) were transferred via Kalypsys PinTool. The plates were incubated for 15 min at room temperature, and then 1 uL of substrate/cofactor solution was added to start the reaction. The plates were immediately transferred to and read every 30 seconds for 4 min on ViewLux High-throughput CCD imager (Perkin-Elmer) using 360 nm excitation and 450 nm emission fluorescence protocol. The fluorescence intensity difference between the last and the first time points was used to compute reaction progress.
(Quantitative high-throughput screening tests each substance at several concentrations.)
With `CCOC(=O)c1c(-c2ccccc2)oc2ccc(OC(=O)N(C)C)cc12`, the Potency is 7.94 µM (active).

Turning to `ClCCBr`, the Potency entry is “inactive”.

In the case of `NC[C@H](O)c1ccc(O)cc1`, the Potency result was “inactive”.

As to `N[C@H](Cc1o[nH]c(=O)c1Cl)C(=O)O`, the Potency entry was “inactive”.

Turning to `COC(=O)N(c1ccc(OC)cc1)P1(=S)OCCC(C)O1` (stereo not given), the Potency was 1 µM (active).

Consider `Cc1cccc([C@H](C)c2cnc[nH]2)c1C`, for which the Potency entry was “inactive”.

Consider `Cc1cc(-c2ccc(N)c(C)c2)ccc1N`, for which the Potency result is “inactive”.

Turning to `C/C(=C\C=C/[C@@H](C)C(=O)O)[C@H]1CN[C@H](C(=O)O)[C@@H]1CC(=O)O`, the Potency entry is “inactive”.

Regarding `CC(C)(O/N=C(\C(=O)N[C@@H]1C(=O)N2C(C(=O)[O-])=C(C[n+]3ccccc3)CS[C@@H]12)c1csc(N)n1)C(=O)O`, the Potency is 7.94 µM (active).

Consider `CC(=O)c1c(O)c(C)c(O)c(Cc2c(O)c3c(c(C(=O)/C=C\c4ccccc4)c2O)OC(C)(C)C=C3)c1O`, for which the Potency was 12.6 µM (active) and 1 µM (active).

For the compound `CCCCN1C2CCC1CC(OC(c1ccc(F)cc1)c1ccc(F)cc1)C2` (stereo not given), the Potency entry was “inactive”.

With `COc1ccc(CN2CCN(c3ccccc3F)CC2)c(OC)c1`, the activity change, negative = inhibition is -2.55% [at 11.4 µM] (inactive).

Take `CC(C)(c1ccccc1)c1ccc(O)cc1`: the Potency result was “inactive”.

Regarding `Fc1ccc(C(OCCN2CCN(C/C=C\c3ccccc3)CC2)c2ccc(F)cc2)cc1`, the Potency entry was “inactive”.

For `Nc1ccc(Cc2ccc(N)c(Cl)c2)cc1Cl`, the Potency result is “inactive”.

For `BrC1C(Br)C(Br)C(Br)C(Br)C1Br` (stereo not given), the Potency was 25.1 µM (active).

For `O=[N+]([O-])c1ccc(Cl)c(Cl)c1`, the Potency is 31.6 µM (active).

With `O=C1C2(Cl)C3(Cl)C4(Cl)C(Cl)(Cl)C5(Cl)C3(Cl)C1(Cl)C5(Cl)C24Cl` (stereo not given), the Potency entry is “inactive”.

For the compound `ClC(Cl)(Cl)c1ccccc1`, the Potency result is “inactive”.

Regarding `NCC[Se][Se]CCN`, the activity change, negative = inhibition is 1.13% [at 11.4 µM] (inactive).

Regarding `Clc1ccc([C@@H]2C[C@H]3CC[C@@H]2N3)cn1`, the Potency entry is “inactive”.

As for `O=C(O)C(=O)Cc1ccc2c(c1)OCO2`, the activity change, negative = inhibition was -12.9% [at 11.4 µM] (inactive).

Consider `C[C@H](Br)C(=O)N[C@H](CO)C(=O)O`, for which the activity change, negative = inhibition was -0.293% [at 11.4 µM] (inactive).

Take `c1ccc(CN2CC[C@@]3(CCCNC3)C2)cc1`: the Potency entry was “inactive”.

As for `Clc1ccccc1`, the Potency result is “inactive”.

As for `Nc1ccc([N+](=O)[O-])cc1`, the Potency entry is “inactive”.

Turning to `C[C@@]12CC[C@H]3[C@@H](CC[C@]4(O)C[C@H](O)CC[C@@]34C=O)[C@]1(O)CC[C@@H]2C1=CC(=O)OC1`, the Potency result is “inactive”.

Take `CC(Cl)Cl`: the Potency result was “inactive”.

On to `CC(=O)O[C@H]1CC[C@@]2(C)[C@@H](CC[C@H]3[C@H]2CC(=O)[C@]2(C)[C@@H]3C[C@@H](N3CC3)[C@H]2C(C)=O)C1`, for which the activity change, negative = inhibition is 16.9% [at 11.4 µM] (inactive).

On to `CC[C@]1(O)C(=O)OCc2c1cc1n(c2=O)Cc2cc3ccccc3nc2-1`, for which the Potency entry is “inactive”.

For the origin of these results see PubChem BioAssay AID886 (National Center for Advancing Translational Sciences (NCATS), 2007).
